KCNQ2 inh: blocks the rat KCNQ2 potassium channel; O88943; CHO-K1 KCNQ2, FluxOR thallium flux, 20 min; active compounds read low; 310,000 compounds, 1.1% hits; B-score at 10 µM;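 active = fluorescence ratio B-score at most minus 3 library SDs, with starting brightness B-score within 2 library SDs, cut at about -5.5 in these data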
Target sequence (O88943 whole entry, looked up): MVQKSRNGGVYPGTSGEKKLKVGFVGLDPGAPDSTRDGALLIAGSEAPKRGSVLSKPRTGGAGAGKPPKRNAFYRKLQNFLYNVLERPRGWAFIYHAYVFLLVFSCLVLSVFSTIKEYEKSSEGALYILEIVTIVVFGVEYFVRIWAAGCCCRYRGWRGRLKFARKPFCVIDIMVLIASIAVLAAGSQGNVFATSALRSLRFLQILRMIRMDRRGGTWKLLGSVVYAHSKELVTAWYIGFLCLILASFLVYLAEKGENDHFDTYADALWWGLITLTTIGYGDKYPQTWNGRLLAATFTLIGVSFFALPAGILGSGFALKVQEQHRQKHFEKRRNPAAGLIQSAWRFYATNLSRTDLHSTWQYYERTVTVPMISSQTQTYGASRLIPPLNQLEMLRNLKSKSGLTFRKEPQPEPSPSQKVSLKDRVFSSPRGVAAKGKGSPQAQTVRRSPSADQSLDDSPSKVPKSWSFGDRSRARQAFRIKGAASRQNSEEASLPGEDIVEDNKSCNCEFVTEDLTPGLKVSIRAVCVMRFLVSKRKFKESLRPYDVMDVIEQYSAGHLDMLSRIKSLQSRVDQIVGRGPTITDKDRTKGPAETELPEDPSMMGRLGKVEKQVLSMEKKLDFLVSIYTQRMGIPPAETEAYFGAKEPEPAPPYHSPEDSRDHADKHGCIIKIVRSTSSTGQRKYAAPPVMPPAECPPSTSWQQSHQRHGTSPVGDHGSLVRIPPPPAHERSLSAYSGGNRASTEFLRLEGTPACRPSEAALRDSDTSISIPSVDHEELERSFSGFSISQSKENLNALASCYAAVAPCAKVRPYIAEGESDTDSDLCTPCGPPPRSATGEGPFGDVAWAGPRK
KCNQ2 pot: KCNQ2 (rat) channel potentiation; B-score at 10 µM; 310,000 compounds, 0.54% hits; CHO-K1 KCNQ2, FluxOR thallium flux fluorescence; active compounds read high;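 active = fluorescence ratio B-score at least 3 SD of library B-scores, with initial fluorescence B-score within 3 of them, cut at about 5.3 in these data; same plate scores as AID 2156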;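 also: B-score of peak minus minimum over baseline fluorescence ratio after K+ and Tl+ stimulus; positive B-score means potentiation of KCNQ2 with more thallium influx and brighter signal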
* = called active by the depositor; i = inactive; / = no result given. This is a sample that favours compounds with a hit; in the whole collection about 1.6% have one here.

SMILES	KCNQ2 inh	KCNQ2 pot
COCCn1c(SCC(=O)Nc2ccccc2OC)nc2ccccc21	i	/
Oc1ccc(N=Nc2ccc3ccccc3c2)cc1	i	/
C=CCN(c1cccc(C(F)(F)F)c1)S(=O)(=O)c1cccc(C(=O)OCC(=O)NCCC)c1	i	6.6*
CC(C)(c1ccccc1)c1ccc(OCC(O)CNC2CCN(Cc3ccccc3)CC2)cc1 (stereo not given)	-8.3*	-8.3
CCN1C(=O)C(CC(=O)Nc2ccc(F)cc2)N(CCc2ccc(OC)cc2)C1=S (stereo not given)	-6.7*	-6.7
CC(Nc1ccc(Cl)cc1)C(=O)NN (stereo not given)	i	/
COc1cc(Cl)ccc1OCc1cc(C(=O)N(C)CCc2cnn(C)c2)no1	i	/
Oc1c(Cl)cc(Cl)cc1/C=N/Nc1ncc(Br)cn1	i	/
CCOC(=O)c1ccc(NC(=O)CCc2ccc(CC)o2)cc1	i	/
Cc1ccc(C(=O)N2c3ccc(F)cc3CCC2C)o1 (stereo not given)	i	/
NC(N)=N/N=C/c1ccc(OCc2ccccc2Cl)cc1	-6.2*	-6.2
Cc1ccc(N(C)S(=O)(=O)c2ccc(-c3cc(C)no3)s2)cc1	-6.5*	-6.5
Cc1ccc(C(=O)C(C)OC(=O)Cc2c[nH]c3ccccc23)cc1 (stereo not given)	i	/
COc1ccc(C(=O)NNC(=O)COc2ccc(Cl)cc2C)cc1S(=O)(=O)N1CCOCC1	-5.6*	-5.6
Cc1ccc(N(C(=O)CS(=O)CC(=O)Nc2ccc(F)cc2)C(C)C(=O)NC(C)(C)C)cc1 (stereo not given)	i	/
CCOC(=O)c1c(-c2ccc(C)o2)csc1NC(=O)COC(=O)c1cccs1	-6*	-6
O=C(c1ccco1)N(Cc1ccc(Cl)cc1)Cc1ccco1	i	/
CCOC(=O)c1c(S(=O)(=O)N2CCCC(C(=O)Nc3cccc(C)n3)C2)c(C)n(C)c1C (stereo not given)	i	/
CC1Cc2ccccc2N1C(=O)CCN1C(=O)C2C3C=CC(C3)C2C1=O (stereo not given)	i	0.21
CCCCc1ccc(NC(=O)CSc2nnc(C)c(=O)n2N)cc1	i	0.01
CCOC(=O)C1=NN(C(=O)c2ccccc2)C(O)(c2ccc(C)cc2)C1 (stereo not given)	i	3.8
O=C(NCCO)C(=O)NCC1OCCCN1S(=O)(=O)c1cc(F)ccc1F (stereo not given)	i	/
O=C(CCCOc1ccccc1)NC(=S)Nc1ccccc1	i	0.33
COc1ccc(C(=O)Nc2ccccc2N2CCOCC2)cc1Br	-6.3*	-6.3
COc1ccc(-c2csc(N(Cc3ccco3)C(=O)c3cccs3)n2)cc1	-6*	-6
SMILES	KCNQ2 inh	KCNQ2 pot
CCN1CCN(S(=O)(=O)c2ccc(Cl)c(C(=O)Nc3ccccc3N3CCCC3)c2)CC1	i	/
CCCCN(CCCC)C(=O)C1(P(=O)(c2ccccc2)c2ccccc2)CCC1	-6.2*	-6.2
CN1c2ccccc2C(C)(C)C12C=Nc1c(ccc3ccccc13)O2 (stereo not given)	-5.7*	-5.7
O=C(COc1c(CO)cc(Br)cc1CO)NC1CCCc2ccccc21 (stereo not given)	i	/
COc1ccc2ncc(S(=O)(=O)c3ccccc3)c(N3CCN(c4ccccc4)CC3)c2c1	i	/
CCOC(=O)c1ccc(NC(=S)NNC(=O)c2cc(-c3cccnc3)nc3ccccc23)cc1	i	/
CN(CC(=O)Nc1ccccc1Br)C(=O)c1cccnc1Nc1cccc(C(F)(F)F)c1	i	/
COc1cc(/C=N/NC2=NC(C)(C)Cc3ccccc32)cc(OC)c1OC	-5.6*	-5.6
c1csc(-c2noc(COc3ccc4c(c3)CCCC4)n2)c1	-6*	-6
C=CCC1(CC=C)CCCN1C(=O)Cn1nnnc1CN(C)C(C)C	i	0.03
Cc1ccc(OCC(O)CNCc2ccccc2)cc1C (stereo not given)	i	/
CCOC(CCNC(=O)c1cn(CCOC)c(=O)c2c1c1ccccc1n2C)OCC	i	/
CCn1ncc(NC(=S)NCCc2ccc(OC)c(OC)c2)c1C(N)=O	i	/
O=C(O)CCS(=O)(=O)c1nc(-c2cccs2)cc(C(F)(F)F)n1	i	/
CCOc1ccc(NC(=O)c2c(N)n(C)c(=O)[nH]c2=O)cc1	i	/
COc1nnc(-c2ccc(N3CCCCC3)c(NC(=O)C3CCCCC3)c2)c2ccccc12	-6.2*	-6.2
Cc1ccc(-c2nnc(SCC(=O)Nc3ccccc3N3CCOCC3)o2)cc1	i	/
Cc1ccccc1N/C(SCc1ccc(Cl)cc1)=C(/C#N)C(=O)NCc1ccco1	-7*	-7
CC(C)OCCCn1c(=O)c2ccccc2n2c(CCC(=O)O)nnc12	i	1.6
COc1ccc(CN(C)C(c2ccccc2)c2nnnn2-c2ccccc2C)c(OC)c1C (stereo not given)	-6*	-6
CCOC(=O)c1c(N)sc2c1CCC(C)C2 (stereo not given)	i	0.04
CC(Oc1ccc(F)cc1F)C(=O)NNC(=S)NCC1CCCO1 (stereo not given)	i	/
Cc1ncc(CN2CCCC(C(=O)Nc3ccc(-c4cccc(F)c4)cc3)C2)n1C (stereo not given)	-5.7*	-5.7
CCCC(C(=O)Nc1cccc(S(=O)(=O)N2CCCC2)c1)c1ccccc1 (stereo not given)	i	/
O=C1c2cccc3c([N+](=O)[O-])ccc(c23)C(=O)N1c1ccccn1	i	/
SMILES	KCNQ2 inh	KCNQ2 pot
Cc1cc(Br)ccc1NC(=O)CN(C)C(=O)c1cc([N+](=O)[O-])ccc1N1CCOCC1	-6.5*	-6.5
CCOC(=O)C1CCN(C(c2cc3ccc(C)c(C)c3[nH]c2=O)c2nnnn2C2CCCCC2)CC1 (stereo not given)	i	/
Cc1ccc(C(=O)N/N=C(/CC(=O)c2cccs2)C(F)(F)F)cc1	i	13*
CN1CCN(C(=O)/C(=C/c2ccccc2F)NC(=O)c2ccccc2)CC1	i	/
CCOC(=O)c1c(-c2ccc(-c3ccccc3)cc2)csc1NC(=O)CCN1CCOCC1	i	1.2
COc1ccc(CCN=C(N)C(C)c2ccccc2)cc1OC (stereo not given)	i	0.65
O=C(Nc1ncccc1O)c1cccc(S(=O)(=O)NCc2ccccc2)c1	i	0.04
O=C(CCNS(=O)(=O)c1ccccc1)OCC(=O)c1ccc(Cl)cc1	i	0.44
COc1cc(NC(=S)NCCc2c[nH]c3ccccc23)c(OC)cc1Cl	i	/
CCCOc1ccc(C(=O)CCN2CCCCC2)cc1	i	/
O=[N+]([O-])c1ccc(S(=O)(=O)N2CCC3(CC2)OCCN3S(=O)(=O)c2cccs2)cc1	i	0.08
Cc1ccc(-c2cc(C(=O)NC3=NCCS3)c3cc(Br)ccc3n2)o1	-6.3*	-6.3
CCOc1cc(CNc2ccccc2)cc(Br)c1OCC(=O)NC(C)(C)C	-5.9*	-5.9
Cc1c(CN(C)C(=O)/C=C/c2ccc([N+](=O)[O-])cc2)cnn1C	i	0.56
CCc1cc(-c2n[nH]c(C)c2-c2nc3ccccc3s2)c(O)cc1OCC(=O)NN	i	/
NC(=O)C1=C[C@@H](c2ccc(Br)cc2)C[C@@H](OCc2ccc(CO)cc2)O1	i	/
CC(Sc1nnnn1-c1ccc(O)cc1)C(=O)NC1CCCCC1C (stereo not given)	i	0.08
Clc1ccc(CONc2ncnc3nonc23)c(Cl)c1	i	6.9*
COc1ccc(N2CCOCC2)c(NC(=O)c2cc3ccccc3o2)c1	-7.3*	-7.3
Fc1ccccc1Oc1nc(-c2ccncc2)nc2ccccc12	i	0.38
